Measurements reported in PubChem BioAssay (NCATS).
Inconclusive results are not listed. Activity calls are given as the source filed them. Calls come from the whole dose curve; as a rule, active = well fitted inhibition curve with a large enough effect; inconclusive = small, poorly fitted or top-dose-only effect; inactive = flat fitted curve, though single readings scatter.

Key:
Conditions in all cases: P. falciparum in erythrocytes, SYBR Green DNA, 72 h
[1] = qHTS profiling for inhibitors of Plasmodium falciparum proliferation (AID 504749); note: nearly all actives have a fitted effect of over 60% in size
Method in brief: (§1)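 Parasite proliferation within erythrocytes, 72 h exposure. Endpoint: SYBR Green I fluorescence after overnight lysis at room temperature. Controls: 0.29 uM artemisinin, DMSO.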

3D7 = assay: as above
Method in brief: as §1

7G8 = assay: as above
Method in brief: as §1

AA1029 = assay: as above
Method in brief: as §1

AS120 = assay: as above
Method in brief: as §1

ATS189 = assay: as above
Method in brief: as §1

ATS95 = assay: as above
Method in brief: as §1

C2A = assay: as above
Method in brief: as §1

CP185 = assay: as above
Method in brief: as §1

CP191 = assay: as above
Method in brief: as §1

CP192 = assay: as above
Method in brief: as §1

CP194 = assay: as above
Method in brief: as §1

CP201 = assay: as above
Method in brief: as §1

CP203 = assay: as above
Method in brief: as §1

CP211 = assay: as above
Method in brief: as §1

CP215 = assay: as above
Method in brief: as §1

CP217 = assay: as above
Method in brief: as §1

CP237 = assay: as above
Method in brief: as §1

CP238 = assay: as above
Method in brief: as §1

CP247 = assay: as above
Method in brief: as §1

Measured: Potency
Potency is the fitted concentration of half-maximal effect.

CC[C@]1(O)CC2CN(CCc3c([nH]c4ccccc34)[C@@](C(=O)OC)(c3cc4c(cc3OC)N(C)[C@H]3[C@@](O)(C(=O)OC)[C@H](OC(C)=O)[C@]5(CC)C=CCN6CC[C@]43[C@@H]65)C2)C1 (some centres not stated)
active: [1]; parasite line A 2.51 µM | [1]; parasite line B 3.98 µM | 3D7 0.794 µM | 7G8 1.12 µM | AA1029 1.41 µM | AS120 2.51 µM | ATS189 4.47 µM | ATS95 3.55 µM | C2A 2.82 µM | CP185 3.55 µM | CP191 2.82 µM | CP192 4.26 µM | CP194 3.01 µM | CP201 4.78 µM | CP203 4.26 µM | CP211 1.51 µM | CP215 2.13 µM | CP217 3.98 µM | CP237 0.158 µM | CP238 3.16 µM | CP247 0.355 µM

CC(=O)O[C@H]1C(=O)[C@@]2(C)[C@H]([C@H](OC(=O)c3ccccc3)[C@]3(O)C[C@H](OC(=O)[C@H](O)[C@@H](NC(=O)c4ccccc4)c4ccccc4)C(C)=C1C3(C)C)[C@]1(OC(C)=O)CO[C@@H]1C[C@@H]2O
active: [1]; parasite line A 0.355 µM | [1]; parasite line B 0.251 µM | 3D7 0.282 µM | 7G8 0.398 µM | AA1029 0.562 µM | AS120 0.398 µM | ATS189 0.631 µM | ATS95 0.631 µM | C2A 0.355 µM | CP185 0.199 µM | CP191 0.178 µM | CP192 0.675 µM | CP194 0.675 µM | CP201 0.953 µM | CP203 0.849 µM | CP211 0.478 µM | CP215 1.35 µM | CP217 0.562 µM | CP237 0.708 µM | CP238 0.251 µM | CP247 0.355 µM
